Compounds without any hit were thinned out: in the full panel of roughly 83,000, 20% have a hit.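 Plates (96-well) were seeded with cells, treated with compound at one concentration, and incubated for 48 hours before percent growth was determined.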 A number with no mark means an inactive call. Calls of active or inactive are those of the source. The calls were made as follows: active = growth percent below 10; inactive = the rest.
Key:
Assay in all cases: NCI-60 one-dose screen, 48 h (100 = growth as untreated, 0 = no growth, -100 = all killed)
Settings in all cases: 10 µM unless noted
[1] = system: SN12C renal
[2] = system: UO-31 renal
[3] = system: TK-10 renal
[4] = system: CAKI-1 renal
[5] = system: A498 renal
[6] = system: CCRF-CEM leukemia
[7] = system: MOLT-4 leukemia
[8] = system: SR leukemia
[9] = system: ACHN renal

Structure (SMILES) | growth [1] | growth [2] | growth [3] | growth [4] | growth [5] | growth [6] | growth [7] | growth [8] | growth [9]
O=C(Nc1cccc(-n2cc(-c3ccncc3)c(-c3ccc(O)c(Cl)c3)n2)c1)Nc1ccc(Cl)c(C(F)(F)F)c1 | 9.97% (active) | -18.9% (active) | -15% (active) | -30.9% (active) | 37.6% | 1.32% (active) | -20.6% (active) | 3.22% (active) | 
c1ccc(-c2nnc(Nc3nnc(-c4ccccc4)s3)s2)cc1 | 102% | 82.5% | 142% | 87.9% | 92.1% | 95.5% | 102% | 97.4% | 
S=C1SCN(Cc2ccccc2)CN1Cc1ccco1 | 93.5% | 78.6% | 28.7% | 96.7% | 99% | 10.8% | 51.6% | 22% | 
C=C1c2c(C)nn(-c3ccc(C#CCOC4OC(CO)C(O)C(O)C4O)cc3)c2N(C)C23C[C@H]1C1(C)c4c(C)nn(-c5ccc(C#CCOC6OC(CO)C(O)C(O)C6O)cc5)c4N(C)C(C)(C[C@H]12)C3 (stereo not given in full) | 8.29% (active) | 21.1% |  | -29.8% (active) | 4.38% (active) | -30.2% (active) | -14.9% (active) | 6.31% (active) | 27.7%
N#CCNc1ccccc1N | 104% | 65.1% | 104% |  | 104% |  |  | 116% | 
N#Cc1cccc(/C=C(/C(=O)c2ccccc2)c2ccccc2)c1 | 49.4% | 49.3% |  | 55.5% | 74.3% | 2.7% (active) | 4.97% (active) | 3% (active) | 45%
